# According to PubChem BioAssay (Tox21):
# Records with an inconclusive call do not appear. Active and inactive are the calls of the source. The call rests on the fitted dose curve; in most records, active means well fitted cell-killing curve with a large enough effect in the repeat runs; inconclusive means weak or mixed curves; inactive means flat fitted curve, though single readings scatter.
# Test: qHTS RealTime-Glo MT Cell Viability Assay in HepG2 cells - 16 hour (AID 1224885); further: nearly all actives have a fitted effect of over 50% in size
# Settings: RealTime-Glo luminescence; series mostly up to 76.8 µM; activity change, negative = cytotoxic: at the top concentration
# Text: U.S. Tox21 Program National Center for Advancing Translational Sciences [NCATS] NIH Chemical Genomics Center [NCGC] U.S. Environmental Protection Agency [EPA] National Institutes of Environmental Health Sciences [NIEHS] National Toxicology Program [NTP] U.S. Food and Drug Administration [FDA] Tox21 Assay Overview: Measure of cell viability is critical in the cell-base assay. Analysis of cell viability is necessary for the characterization of cell responses to cytotoxic drugs and environmental stress. A RealTime-Glo MT Cell Viability Assay to monitor cell viability in real time of continues cell culture during 40 hours of compound treatment was used to screen Tox21 10K library compounds in HepG2 cells. The RealTime-Glo MT Cell Viability Assay is a nonlytic, homogeneous, bioluminescent method to measure cell viability in real time using a simple, plate-based method. The assay involves adding NanoLuc luciferase and a cell-permeant prosubstrate to cells in culture. Viable cells reduce the proprietary prosubstrate to generate a substrate for NanoLuc luciferase. This substrate diffuses from cells into the surrounding culture medium, where it is rapidly used by the NanoLuc Enzyme to produce a luminescent signal. The signal correlates with the number of viable cells, making the assay well suited for cytotoxicity studies.
# Tox21 Assay Protocol Summary: The mixture of HepG2 cell suspension and reagents were dispensed at 600cells/6 ul/well in 1536-well tissue culture treated black solid bottom plates using a Multidrop dispenser. After the assay plates were incubated at a 37 C/5% CO2 incubator for 5 hours, 23 nL of compounds dissolved in DMSO, positive and negative controls was transferred to the assay plate by a pintool work station. The plates were incubated at 37 C for 40 hours. The luminescence intensity were measured at 0h, 8h, 16h, 24h, 32h and 40h time points using ViewLux plate reader during compound treatment.
# On the % scale 0 is the no-effect control and ±100 the full control effect.
row,Compound,"activity change, negative = cytotoxic"
1,CC(C)COC(=O)c1ccc(N)cc1,-0.378% [at 35.3 µM] (inactive)
2,O=C(O)CNC(=O)c1ccccc1,1.48% [at 35.3 µM] (inactive)
3,CC(COc1ccccc1)NN (stereo not given),0.518% [at 35.3 µM] (inactive)
4,CC(=O)N[C@H]1[C@H]([C@H](O)[C@H](O)CO)OC(C(=O)O)=C[C@@H]1N=C(N)N,4.11% [at 35.3 µM] (inactive)
5,CCOC(=O)c1cnc2c(cnn2CC)c1NN=C(C)C,0.703% [at 35.3 µM] (inactive)
6,CC1=NN(c2cc(S(=O)(=O)O)ccc2Cl)C(=O)C1N=Nc1ccccc1 (stereo not given),-0.777% (inactive)
7,O=C(c1ccccc1O)c1ccccc1O,-13.3% (inactive)
8,CNCC(O)c1ccc(O)c(O)c1 (stereo not given),-4.82% [at 35.3 µM] (inactive)
9,O=C(O)Cc1csc(-c2ccc(Cl)cc2)n1,4.01% [at 35.3 µM] (inactive)
10,COc1c(N2CCNC(C)C2)c(F)cc2c(=O)c(C(=O)O)cn(C3CC3)c12 (stereo not given),3.97% [at 35.3 µM] (inactive)
11,CN1CCN(c2cc3c(nn2)Oc2ccccc2N3C)CC1,-5.35% [at 15.8 µM] (inactive)
12,CO[C@@]1(NC(=O)CSC[C@@H](N)C(=O)O)C(=O)N2C(C(=O)O)=C(CSc3nnnn3C)CS[C@@H]21,1.93% [at 35.3 µM] (inactive)
13,CCCCOCCOC(=O)CCCCCCCCC(=O)OCCOCCCC,-0.834% (inactive)
14,CCCCOC(=O)CCC(C)=O,4.18% (inactive)
15,CCCc1nn(C)c2c(=O)[nH]c(-c3cc(S(=O)(=O)N4CCN(C)CC4)ccc3OCC)nc12,-4.77% [at 35.3 µM] (inactive)
16,NCCCC(N)(C(=O)O)C(F)F (stereo not given),1.68% [at 35.3 µM] (inactive)
17,CC(C)NNC(=O)c1ccncc1,-1.16% [at 35.3 µM] (inactive)
18,O=C(CO)[C@@H](O)[C@H](O)[C@@H](O)CO,2.16% [at 35.3 µM] (inactive)
19,O=S(=O)(O)c1cccc2ccccc12,3.06% (inactive)
20,C[N+](C)(C)CCCCCCCCCC[N+](C)(C)C,2.01% [at 35.3 µM] (inactive)

row,Compound,"activity change, negative = cytotoxic"
1,CCC1C(=O)OCC1Cc1cncn1C (stereo not given),4.02% [at 35.3 µM] (inactive)
2,CC(C)C(=O)OC(=O)C(C)C,0.431% (inactive)
3,CC(=O)Nc1ccc(OCC(O)CNC(C)C)cc1 (stereo not given),2.7% [at 35.3 µM] (inactive)
4,Nc1ccccn1,-2.48% (inactive)
5,CCCCOCCOC(=O)COc1cc(Cl)c(Cl)cc1Cl,4.86% (inactive)
6,CCCCc1ccc2c(n1)[C@@H](c1ccc(OC)cc1C[C@H](C)C(=O)O)[C@H](C(=O)O)[C@H]2c1ccc2c(c1)OCO2,6.38% (inactive)
7,c1coc(CNc2ncnc3nc[nH]c23)c1,-0.611% (inactive)
8,C=C(C)C(=O)OCCOCCOCCOCCOC(=O)C(=C)C,-4.59% (inactive)
9,CCN[C@@H]1C[C@H](N)[C@@H](OC2OC(CN)=CCC2N)[C@H](O)[C@H]1O[C@H]1OC[C@](C)(O)[C@H](NC)[C@H]1O (stereo not given in full),0.169% [at 0.29 µM] (inactive)
10,CC(CC=O)CC(C)(C)C (stereo not given),0.968% (inactive)
11,CCOC(=O)C1=NOC(c2ccccc2)(c2ccccc2)C1,-7.26% (inactive)
12,CC(=O)c1ccc2ccccc2c1,0.224% (inactive)
13,NC(CCC(=O)O)C(=O)O (stereo not given),1.71% (inactive)
14,Cc1coc2ccccc2c1=O,3.07% [at 35.3 µM] (inactive)
15,CCCCCC(C)N (stereo not given),0.243% [at 35.3 µM] (inactive)
16,c1ccc(CCc2ccccc2)cc1,-1.21% (inactive)
17,CCN(Cc1ccccc1)c1ccccc1,-9.5% (inactive)
18,Clc1cc(Cl)cc(Cl)c1,0.609% (inactive)
19,CCCCCCC#CC(=O)OC,-7.29% (inactive)
20,CCO[Si](OCC)(OCC)c1ccccc1,0.241% (inactive)
